{"source": "PubChem BioAssay (NCI)", "note": "The panel holds about 83,000 compounds, 20% with a hit somewhere; the sample as a whole holds those more often.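 Method: cells in 96-well plates; compound added at one concentration; 48 h incubation; percent growth measured; values under 10 scored active.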 Active and inactive are the calls of the source.", "data": [{"system": "UO-31 renal", "assay": "NCI-60 one-dose screen, 48 h (100 = growth as untreated, 0 = no growth, -100 = all killed)", "conditions": "10 µM unless noted", "values": [{"compound": "CSc1nc(N)c2c(n1)NC(c1ccccc1)C1CCc3ccccc3C1=N2", "note": "(centres undefined)", "growth": "43% (inactive)"}, {"compound": "COC(=O)c1c(C)nc(C)c2c1C(=O)C(Br)=C(NCCCCO)C2=O", "growth": "79.7% (inactive)"}, {"compound": "COc1ccc(S(=O)(=O)Oc2ccc(-c3sc4cc(OS(=O)(=O)c5ccc(OC)cc5)ccc4c3C(=O)c3ccc(OCCN4CCCCC4)cc3)cc2)cc1", "growth": "80.7% (inactive)"}, {"compound": "C=C(c1ccc(C(=O)O)c(F)c1)c1cc2c(cc1C)C(C)(C)C=CC2(C)C", "growth": "81.4% (inactive)"}, {"compound": "COc1cc(C2=Nc3c(N)nc(N)nc3NC(c3cccc(Nc4ccnc5cc(C(F)(F)F)ccc45)c3)C2)cc(OC)c1OC", "note": "(centres undefined)", "growth": "51.8% (inactive)"}]}, {"system": "TK-10 renal", "assay": "NCI-60 one-dose screen, 48 h (100 = growth as untreated, 0 = no growth, -100 = all killed)", "conditions": "10 µM unless noted", "values": [{"compound": "CN1CCN(CCCNC(=O)c2c3c(n4ccccc24)C(=O)c2ncccc2C3=O)CC1", "growth": "56.7% (inactive)"}, {"compound": "CN1CCN(CC(=O)N(C)c2ccc(N=C(c3ccccc3)c3c(O)[nH]c4ccc([N+](=O)[O-])cc34)cc2)CC1", "growth": "103% (inactive)"}, {"compound": "CCCCCCCCNc1ncnc2c1ncn2Cc1nnc2c3ccccc3c(Cl)nn12", "growth": "43.8% (inactive)"}, {"compound": "CC/C(=C(/c1ccc(Cl)cc1)c1ccc(OCCCN(C)C)cc1)c1ccc(OC)cc1", "growth": "66.7% (inactive)"}, {"compound": "CCN(CC)CCCNC(=O)c1c2c(n3ccccc13)C(=O)c1ncccc1C2=O", "growth": "-0.124% (active)"}, {"compound": "CCCn1cnc2c(c1=N)C(c1ccc(Cl)cc1)c1sc3c(F)cccc3c1O2", "note": "(centres undefined)", "growth": "102% (inactive)"}, {"compound": "Cc1ccc(C23CCC(=O)N2CCc2cncn23)cc1", "note": "(centres undefined)", "growth": "91.7% (inactive)"}, {"compound": "O=C(COc1ccc(/C=C2\\Oc3ccccc3C2=O)cc1)Nc1nccs1", "growth": "134% (inactive)"}, {"compound": "Cc1c(C(=O)C(SC(=S)N2CCOCC2)SC(=S)N2CCOCC2)nnn1-c1ccc([N+](=O)[O-])cc1", "growth": "100% (inactive)"}, {"compound": "O=[N+]([O-])c1ccc(Oc2cccc3c(Oc4ccc([N+](=O)[O-])cc4[N+](=O)[O-])cccc23)c([N+](=O)[O-])c1", "growth": "119% (inactive)"}, {"compound": "CN(C)CCOc1ccc(/C(=C(/CCCCCCCCCC[P+](c2ccccc2)(c2ccccc2)c2ccccc2)c2ccccc2)c2ccccc2)cc1", "growth": "-82.7% (active)"}, {"compound": "CC1(C)CC[C@]2(CO)CC[C@]3(C)C(=CC[C@@H]4[C@@]5(C)CCNCC(C)(C)[C@@H]5CC[C@]43C)[C@@H]2C1", "growth": "95% (inactive)"}, {"compound": "O=c1oc2ccccc2cc1-c1nn(-c2ccccc2)cc1/C=N/Nc1nc(-c2ccccc2)c(N=Nc2ccccc2)s1", "growth": "95.1% (inactive)"}, {"compound": "COc1cc(/C=C2\\CN(S(=O)(=O)c3ccc(C)cc3)C/C(=C\\c3cc(CN4CCCC4)c(O)c(OC)c3)C2=O)cc(CN2CCCC2)c1O", "growth": "24.7% (inactive)"}, {"compound": "Nc1ccc(Cl)c2c(=O)c3ccccc3[nH]c12", "growth": "78.1% (inactive)"}, {"compound": "COC(=O)c1sc(-c2ccc(C)cc2)cc1O", "growth": "99.2% (inactive)"}, {"compound": "CCOC(=O)CSc1nc2sc3c(c2c(=O)n1-c1ccccc1)CCCCC3", "growth": "102% (inactive)"}, {"compound": "O=C1NCCS(=O)(=O)/C1=C\\C=C\\c1cccc(C(F)(F)F)c1", "growth": "33.6% (inactive)"}, {"compound": "COc1cc(/C=C2\\C(=O)N(CCOc3cc(O)c4c(=O)cc(-c5ccccc5)oc4c3)c3ccccc32)cc(OC)c1O", "growth": "109% (inactive)"}, {"compound": "CNC1=C([N+](=O)[O-])C(c2ccc(OC)cc2)C(C#N)=C(c2ccc[nH]2)O1", "note": "(centres undefined)", "growth": "117% (inactive)"}, {"compound": "COc1cccc2cc(N(C)c3ncnc4ccccc34)ccc12", "growth": "51% (inactive)"}, {"compound": "Cc1[nH]c(C(=O)Nc2ccc(C(N)=O)cc2OC(C)C)c(Cl)c1Cl", "growth": "117% (inactive)"}, {"compound": "Nc1nc(N)c2c(n1)NC(c1cccc(Nc3ccnc4cc(C(F)(F)F)ccc34)c1)CC(c1ccc(Cl)cc1)=N2", "note": "(centres undefined)", "growth": "87.4% (inactive)"}, {"compound": "COC1=C(OC)C(=O)C(CCCCCCCCCCO)=C(C)C1=O", "growth": "112% (inactive)"}, {"compound": "O=C1c2c(c3c4cccnc4[nH]c3c3ccc4ccccc4c23)C(=O)N1O", "growth": "133% (inactive)"}, {"compound": "CCN1CCN(C(=O)[C@]23CC[C@@H](C)[C@H](C)[C@@H]2C2=CC[C@@H]4[C@@]5(C)C/C(=C/c6ccncc6)C(=O)C(C)(C)[C@@H]5CC[C@@]4(C)[C@]2(C)CC3)CC1", "growth": "38.7% (inactive)"}, {"compound": "C=CC(=O)Nc1ccc2ncnc(Nc3cccc(NS(=O)(=O)CCC)c3Cl)c2c1", "growth": "11.3% (inactive)"}, {"compound": "COc1ccccc1/C=C/C1=C(C)CCC(c2ccccc2OC)C1C", "note": "(centres undefined)", "growth": "41.1% (inactive)"}, {"compound": "CN(C)CCOc1nc2c3cc([N+](=O)[O-])ccc3nn2c2ccccc12", "growth": "60.8% (inactive)"}]}]}
